The source made the active and inactive calls.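 The calls were made as follows, unless noted: active = visually confirmed hit in the image check and inhibition above 20%; inconclusive = visually confirmed hit but inhibition not above 20%; inactive = no visual hit in the image check.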

The term inhibition denotes the relative decrease from the control value, in per cent.

The first experiment in a line: reduction of polyQ htt aggregates in cells – imaging, exon1htt(103Q)mCFP cells, high-content imaging, primary screen (AID 483;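 active = visual image review flags a hit and inhibition of aggregation exceeds 20%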;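 also: compound exposure lasted 3 days before fixation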;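 as to nuclei count: percent of the per-plate median nuclei count of sample wells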). Particulars: exon1htt(103Q)mCFP cell line, aggregate imaging, at 2 µM; inhibition of aggregation: stronger effect = higher value; nuclei count: measured here: cell count, toxicity.
`OCC12COC3c4ccccc4C(OC1)N32` (stereo not drawn): the inhibition of aggregation is -0.1% (inactive) and the nuclei count is 109%.

Turning to `CCOC(=O)c1cccc([P+](=O)O)c1`, the nuclei count amounted to 95.2% and the inhibition of aggregation is 1.9% (inactive).

As to `COc1ccccc1OCCCn1cc(C(=O)c2ccco2)c2ccccc21`, the inhibition of aggregation is -12.2% (inactive) and the nuclei count came out at 101%.

With `Cc1cc(NC(=O)COC(=O)c2c(C)nn(Cc3ccccc3)c2Cl)no1`, the nuclei count came to 90.6% and the inhibition of aggregation was -4.8% (inactive).

`CC(C)OC(=O)c1c(N)n(CC2CCCO2)c2nc3ccccc3nc12` (stereo not drawn): the nuclei count was 104% and the inhibition of aggregation was 23.6% (inactive).

Take `COC(=O)c1ccccc1-n1c(C)nc2ccccc2c1=O`: the inhibition of aggregation was -24.8% (inactive) and the nuclei count turned out to be 103%.

For `CC1CCN2c3nc4ccccn4c(=O)c3CC3(C(=O)N(C)C(=O)N(C)C3=O)C2C1` (stereo not drawn), the inhibition of aggregation is 11.4% (inactive) and the nuclei count came out at 76.7%.

Regarding `CCN1CCN(c2ncnc3ccc(Br)cc23)CC1`, the nuclei count amounted to 77.2% and the inhibition of aggregation was 48% (active).

With `COCCOC(=O)C1=C(N)Oc2c(c(=O)oc3ccccc23)C1c1ccncc1` (stereo not drawn), the inhibition of aggregation is 1.7% (inactive) and the nuclei count came out at 73%.

In the case of `CSc1ccc(CNC2CN3CCC2CC3)cc1` (stereo not drawn), the inhibition of aggregation is -0.6% (inactive) and the nuclei count amounted to 103%.

Take `CCOC(=O)C1CCCCC12C(C#N)=C(N)Oc1n[nH]c(C)c12` (stereo not drawn): the inhibition of aggregation is -12% (inactive) and the nuclei count is 104%.

For `CC1(C)CC(=O)C=C(NCCN2CCN(C(=O)Cc3ccc(Cl)cc3)CC2)C1`, the nuclei count is 120% and the inhibition of aggregation was 3% (inactive).

As for `COc1ccc(CCNC(=O)c2c(N)n(CCN3CCOCC3)c3nc4ccccc4nc23)cc1`, the inhibition of aggregation is -9.7% (inactive) and the nuclei count came to 90.9%.

Consider `CSc1ccc(C(=O)C(C)(C)N2CCOCC2)cc1`, for which the inhibition of aggregation is -13.1% (inactive) and the nuclei count came out at 102%.

For the molecule `COc1ccccc1N1CCN(Cc2cccc(OC)c2O)CC1`, the inhibition of aggregation is 23.5% (inactive) and the nuclei count was found to be 95.4%.

As for `Cc1ccc(S(=O)(=O)Cc2ccc(C(=O)N3CCC4(CC3)OCCO4)o2)cc1`, the nuclei count worked out at 113% and the inhibition of aggregation is 16.1% (inactive).

Consider `CCOc1ccc(Br)c(C2(O)CC(C)N(C)CC2C)c1` (stereo not drawn), for which the nuclei count turned out to be 122% and the inhibition of aggregation was -25.8% (inactive).

For `Cc1ccc(CS(=O)(=O)CCC(=O)N2CCC3(CC2)OCCO3)cc1`, the nuclei count was determined as 111% and the inhibition of aggregation was -8.2% (inactive).

As to `NC(=O)OCCSc1nnc(-c2cccc(C(N)=S)c2)o1`, the inhibition of aggregation is -7.4% (inactive) and the nuclei count is 107%.

`O=C(O)c1nonc1-c1nonc1C(=O)O`: the nuclei count was found to be 99.5% and the inhibition of aggregation was 14.6% (inactive).

The nature of a further experiment: endothelial E-selectin expression blockers – imaging, HUVEC, immunofluorescence, MLSMR starter and 10KST1 sets, primary screen (AID 487).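 As to inhibition: signal is fraction of cell area covered by stained E-selectin grains.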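 As to nuclei count: 100% = median nuclei count of all wells on the same plate.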 Particulars: HUVEC TNFalpha-induced E-selectin immunofluorescence imaging, at 2 µM; inhibition: stronger effect = higher value; nuclei count: measured here: cell number, toxicity.
For the molecule `O=C(Cn1cc(C(=O)c2ccccc2)c2ccccc21)NCc1ccco1`, the inhibition is -0.3% (inactive) and the nuclei count worked out at 103%.

On to `COc1ccc(C2NCc3ccc4c(c3-n3cccc32)OCO4)cc1O` (stereo not drawn), for which the nuclei count amounted to 99% and the inhibition is -140% (inactive).

On to `Cn1c(C(=O)N2CCC3(CC2)OCCO3)cc2c(=O)n(C)c3ccccc3c21`, for which the inhibition was -17.8% (inactive) and the nuclei count was found to be 125%.

On to `O=C1C2CCCN2C(c2ccc(Cl)c(Cl)c2)N1c1ccccn1` (stereo not drawn), for which the inhibition was 17.4% (inactive) and the nuclei count was determined as 101%.

Regarding `CC(=NCc1cccnc1)c1c(O)n(Cc2ccccc2)c(=O)[nH]c1=O`, the inhibition was -174% (inactive) and the nuclei count was 126%.

With `O=C(c1ccc2nc3ccc(Cl)cc3c(=O)n2c1)N1CCC2(CC1)OCCO2`, the nuclei count came to 125% and the inhibition was -56.7% (inactive).

Take `COc1ccc(OC)c(C2=NOC(C(=O)N3CCC4(CC3)OCCO4)C2)c1` (stereo not drawn): the nuclei count is 77.7% and the inhibition is -52.4% (inactive).

For `Cn1c(O)c(C=NCc2ccco2)c(=O)n(C)c1=O`, the nuclei count amounted to 118% and the inhibition was -150% (inactive).

For the molecule `O=c1[nH]c(=O)n(Cc2ccccc2)c(O)c1C=NCCCO`, the inhibition is -59% (inactive) and the nuclei count came out at 128%.

With `O=C(C1CCCN(S(=O)(=O)c2cccc3nsnc23)C1)N1CCC2(CC1)OCCO2` (stereo not drawn), the nuclei count is 125% and the inhibition is -154% (inactive).

For the molecule `Nc1ccccc1C(=O)OC1CSC1`, the nuclei count turned out to be 93.5% and the inhibition was -29.1% (inactive).

In the case of `Cc1cc(N2C(=O)C3CCCN3C2c2cccc(Cl)c2)no1` (stereo not drawn), the inhibition was 28.8% (inactive) and the nuclei count turned out to be 91.4%.

Regarding `COC(=O)c1c(C)n(Cc2ccc3c(c2)OCO3)c2ccc(O)cc12`, the inhibition was 30.8% (inactive) and the nuclei count stood at 90.3%.

Turning to `NC(=O)CSP(=O)(c1ccccc1)c1ccccc1`, the inhibition is -31.5% (inactive) and the nuclei count was found to be 105%.

For `OCC12COC3c4ccccc4C(OC1)N32` (stereo not drawn), the nuclei count was 112% and the inhibition was -7.2% (inactive).

For `CCOC(=O)c1cccc([P+](=O)O)c1`, the nuclei count is 106% and the inhibition is -41.6% (inactive).

Turning to `COc1ccccc1OCCCn1cc(C(=O)c2ccco2)c2ccccc21`, the nuclei count was 111% and the inhibition was -29.4% (inactive).

Take `Cc1cc(NC(=O)COC(=O)c2c(C)nn(Cc3ccccc3)c2Cl)no1`: the inhibition is -68.8% (inactive) and the nuclei count turned out to be 109%.

As to `CC(C)OC(=O)c1c(N)n(CC2CCCO2)c2nc3ccccc3nc12` (stereo not drawn), the inhibition is -26.3% (inactive) and the nuclei count was found to be 191%.

Take `COC(=O)c1ccccc1-n1c(C)nc2ccccc2c1=O`: the nuclei count amounted to 115% and the inhibition is -140% (inactive).

`CC1CCN2c3nc4ccccn4c(=O)c3CC3(C(=O)N(C)C(=O)N(C)C3=O)C2C1` (stereo not drawn): the inhibition was -10% (inactive) and the nuclei count was 95.1%.

In the case of `CCN1CCN(c2ncnc3ccc(Br)cc23)CC1`, the nuclei count worked out at 99.3% and the inhibition is -79% (inactive).

Turning to `COCCOC(=O)C1=C(N)Oc2c(c(=O)oc3ccccc23)C1c1ccncc1` (stereo not drawn), the nuclei count is 73.8% and the inhibition is 1.8% (inactive).

With `CSc1ccc(CNC2CN3CCC2CC3)cc1` (stereo not drawn), the nuclei count was 102% and the inhibition is 32.3% (inactive).

For `CCOC(=O)C1CCCCC12C(C#N)=C(N)Oc1n[nH]c(C)c12` (stereo not drawn), the inhibition is -6.6% (inactive) and the nuclei count stood at 110%.

Consider `CC1(C)CC(=O)C=C(NCCN2CCN(C(=O)Cc3ccc(Cl)cc3)CC2)C1`, for which the nuclei count was 109% and the inhibition is -80.1% (inactive).

`COc1ccc(CCNC(=O)c2c(N)n(CCN3CCOCC3)c3nc4ccccc4nc23)cc1`: the nuclei count was 115% and the inhibition is -157% (inactive).

As for `CSc1ccc(C(=O)C(C)(C)N2CCOCC2)cc1`, the nuclei count was determined as 105% and the inhibition is -65.3% (inactive).

For `COc1ccccc1N1CCN(Cc2cccc(OC)c2O)CC1`, the inhibition was -10% (inactive) and the nuclei count is 85.8%.

On to `Cc1ccc(S(=O)(=O)Cc2ccc(C(=O)N3CCC4(CC3)OCCO4)o2)cc1`, for which the nuclei count amounted to 102% and the inhibition was -17.6% (inactive).

Turning to `CCOc1ccc(Br)c(C2(O)CC(C)N(C)CC2C)c1` (stereo not drawn), the nuclei count is 121% and the inhibition is -36.6% (inactive).

With `Cc1ccc(CS(=O)(=O)CCC(=O)N2CCC3(CC2)OCCO3)cc1`, the nuclei count turned out to be 109% and the inhibition was -31.5% (inactive).

As to `NC(=O)OCCSc1nnc(-c2cccc(C(N)=S)c2)o1`, the nuclei count is 96.2% and the inhibition was -48% (inactive).

As for `O=C(O)c1nonc1-c1nonc1C(=O)O`, the inhibition is -27.8% (inactive) and the nuclei count turned out to be 104%.
